Pf growth 96h = Primary qHTS for delayed death inhibitors of the malarial parasite plastid, 96 hour incubation; 320,000 compounds, 6.9% hits; P. falciparum luciferase reporter growth, 96 h; Potency, µM (doses to about 28.7 µM), for inactives: top-dose activity change, negative = inhibition, usual class: inhibitors; note: potency is the fitted concentration of half-maximal effect; % is set by controls: 0 for no effect and ±100 for the full control effect
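Compounds incubated with erythrocytes infected by luciferase-expressing P. falciparum (2% hematocrit, 0.05% parasitemia final) for 96 hours, 37 C in 5% CO2. Growth inhibition scored as decreased luciferase luminescence.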
Cycloheximide cs = Cycloheximide Counterscreen for Small Molecule Inhibitors of Shiga Toxin; cell reporter, cycloheximide protein synthesis inhibition counterscreen; max response, %; 300,000 compounds, 12% hits; AID 2314, 2010; in the data active = max response mostly above about 13%, no sharp cut-off; inactive = mostly below about 14%; note: read at 38.3 µM for the half of the compounds with a filed dose; 0% is about no effect
Pf growth 48h = Primary qHTS for delayed death inhibitors of the malarial parasite plastid, 48 hour incubation; P. falciparum luciferase growth in erythrocytes, 48 h; Potency, µM (series often up to 28.7 µM), inactives show at the top dose activity change, negative = inhibition, hits mostly inhibitors; 310,000 compounds, 5.9% hits; note: potency is the fitted concentration of half-maximal effect; % is set by controls: 0 for no effect and ±100 for the full control effect
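Cell-based growth assay: transgenic P. falciparum expressing firefly luciferase, cultured in red cells within RPMI 1640 containing 0.5% w/v Albumax, 24 mM bicarbonate and gentamycin. A drop in luciferase activity indicates inhibition.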
Shiga inhibitor = A qHTS for Small Molecule Inhibitors of Shiga Toxin | Vero cells, Shiga toxin protein synthesis inhibition reporter | inhibition, % at 38.7 µM | 290,000 compounds, 9.2% hits | AID 2315, 2010; in the data active = inhibition mostly above about 28%, no sharp cut-off; inactive = mostly below about 43%; note: 0% is about no effect
* = called active by the depositor; ? = inconclusive; · = no result given. Shown are actives, neighbours in structure and some others; about 21% of the full set was active somewhere. Unless noted, calls come from the whole dose curve; as a rule, active = well fitted inhibition curve with a large enough effect; inconclusive = small, poorly fitted or top-dose-only effect, or another doubt; inactive = no such curve, though single readings can be large or run the other way.

SMILES	Pf growth 96h	Cycloheximide cs	Pf growth 48h	Shiga inhibitor
COc1ccccc1C1=CC(=O)C[C@H](c2ccc(Cl)cc2)C1	?	·	7.38µM*	·
COCCCNC(c1ccccc1)c1ccncc1 (stereo not drawn)	2.62µM*	-1.5	-2.2%	-7.3
N#CC1=C(N)Oc2ccc3ccc(O)cc3c2C1c1ccsc1 (stereo not drawn)	?	-1.5	-18.7%	-13.8
O=c1oc(Nc2cccc(Cl)c2)nc2ccccc12	11.2%	36.1*	57.0%	47.5*
COc1ccc(-c2csc(CCn3nc(C)cc3C)n2)cc1OC	-0.2%	14.9	-18.1%	-3.4
CCCc1ccc(OCc2ccc(C(=O)N3CCSCC3)o2)cc1	31.3%	85.8*	43.8%	155.8*
O=C(NNC(=S)Nc1ccccc1)C1CC1	55.4%	9.0	-6.5%	31.8
COc1ccc2[nH]c3c(c2c1)CCN1C(=O)N([C@@H](C)C(=O)NCc2ccc(F)cc2)C(=O)[C@]31C	?	-2.5	?	-1.8
Cc1nc(N)sc1C(=O)N1N=N1	32.4%	-2.1	32.1%	-6.7
Cc1nonc1OCCNCc1c(C(=O)N(C)C)nc2ccc(Cl)cn12	26.9%	-4.6	?	12.2
O=C(OCCN1CCN(C2=NS(=O)(=O)c3ccccc32)CC1)c1cccc(Br)c1	4.8%	-2.9	4.4%	-25.3
Cc1ccc(F)cc1N=Cc1c(O)c2ccccc2oc1=O	2.2%	-0.9	0.5%	-16.9
COc1ccccc1C(=O)NCCC(=O)N1CCN(S(=O)(=O)c2ccc(Cl)cc2)CC1	13.1µM*	·	?	·
COc1ccc(CN(C)C(=O)c2ccc3c(=O)n4c(nc3c2)CCC4)cc1	?	44.0*	-2.2%	110.2*
Cc1ccc(-c2nc3cc(C)ccc3o2)cc1	224.3%	33.3*	0.0%	117.8*
O=C(N/N=C/c1ccsc1)C1CC1	4.8%	30.4	28.6%	26.0
O=C(c1cccc(NS(=O)(=O)c2ccccc2)c1)N1CCCCC1	?	·	-24.5%	·
COC(=O)CCC(=O)OC1(C)C(=O)C=C2C=C(C3CC3)N(CCc3c[nH]c4ccccc34)C=C2C1=O (stereo not drawn)	?	-3.7	11.7µM*	-4.2
C=CCOC(=O)c1c(C)nc2cc3c(cc2c1C)OCO3	44.5%	28.8*	40.4%	68.6*
CCc1sc(C(=O)Nc2ccccc2N2CCOCC2)cc1C	3.8%	-0.8	-17.2%	12.1
CC/C(=N\NC(=O)c1ccccc1)c1c(O)n(Cc2ccccc2)c(=O)[nH]c1=O	51.4%	57.4*	25.3%	53.5*
Cc1ccc(Cl)cc1N1CCN(C(=O)C2CCC(=O)N(C3CCCCCC3)C2)CC1 (stereo not drawn)	?	-2.2	11.7µM*	1.4
CC(C)COc1cccc(C(=O)Nc2ccc(S(=O)(=O)N3CCOCC3)cc2)c1	·	-2.6	?	-3.8
N/C(Cc1nc(-c2ccc(Br)cc2)cs1)=N\O	?	26.3*	91.4%	77.7*
c1ccc2c(c1)ncn2CCCCOc1ccc2c(c1)CCC2	5.86µM*	18.0*	·	36.9
SMILES	Pf growth 96h	Cycloheximide cs	Pf growth 48h	Shiga inhibitor
Cc1ccccc1Nc1nc(N)c2ccccc2n1	?	20.7*	-89.7%	51.5*
O=S(=O)(Nc1ccc(N2CCCCC2)cc1)c1ccc(F)cc1	?	12.5*	-8.4%	51.4*
COc1cccc(C(=O)Nc2ccc(NC(=O)C3CCCCC3)nc2)c1	-2.1%	0.8	?	22.1
Cc1nn(C)c(C(=O)NN)c1Cl	-18.8%	-1.8	47.0%	-17.6
CC(Sc1nncn1C)C(=O)Nc1ccc(N2CCCCC2)cc1 (stereo not drawn)	40.2%	·	44.3%	·
CCOc1ccc2oc(C(=O)Nc3ccc4c(c3)OCO4)c(C)c2c1	89.4%	25.0*	90.6%	105.9*
COc1ccc(S(=O)(=O)Nc2nc3ccccc3nc2NCC2CCCO2)cc1 (stereo not drawn)	8.6%	1.7	7.7%	16.7
CCCn1c(=O)cc(N)n(-c2ccc(OC(F)(F)F)cc2)c1=O	4.2%	-1.1	7.9%	2.8
CC(=O)N1CCOc2cc(S(=O)(=O)Nc3cccc(C(F)(F)F)c3)c(Cl)cc21	?	·	13.1µM*	·
CC1CCCC(N2CCN(S(=O)(=O)c3ccccc3)CC2)C1 (stereo not drawn)	?	-1.5	24.1%	-12.0
CCOc1ccc(NC(=O)CN(c2ccc(OC)cc2)S(C)(=O)=O)cc1	·	97.7*	102.0%	121.2*
C=C/C(C)=C/CC1C(=C)CCC2C(C)(C(=O)O)CCCC12C (stereo not drawn)	-6.4%	-6.2	?	-2.3
